EBV LMP1 NFkB = EBV LMP1-driven NF-kappaB luciferase reporter inhibitors, primary screen, cell-based, luminescence, single point; inhibition, % at 12.5 µM; LMP1-induced NF-kappaB luciferase reporter cells; AID 504558, 2011; 350,000 tested, 0.69% active; in the data active = inhibition above about 41%
TWEAK Fn14 block = inhibitors of TWEAK-Fn14 signaling, primary screen, luciferase reporter cells, uHTS. inhibition, % at 10 µM. 360,000 tested, 2% active. TWEAK-stimulated Fn14 reporter cells, luciferase luminescence, 8 h; in the data active = inhibition above about 50%
Shn3 3UTR inh = reduction of Shn3 3'UTR firefly luciferase signal, primary screen, Schnurri-3 inhibitor project, cell-based, Clone20 osteoblasts, set 2. Clone20 osteoblast Shn3 3'UTR firefly luciferase, 24 h. inhibition, % at 12.5 µM. 360,000 tested, 0.52% active;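 active = mean inhibition of at least 75% with every replicate also reaching 75%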
Peg3 prom inh = Peg3 promoter-driven luciferase inhibitors, primary screen, cell-based, HeLa, luciferase luminescence | inhibition, % at 20 µM | 360,000 tested, 1.7% active | HeLa PEG-Prom luciferase reporter, overnight;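 active = inhibition of at least 50% at 20 µM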
TROY signal inh = inhibitors of TROY-driven NF-kB signaling, primary screen, Q293 LMP1-TROYcd cells, NF-kB luciferase, uHTS; Q293 LMP1-TROYcd NF-kB luciferase reporter, 4 h; inhibition, % at 10 µM; 360,000 tested, 0.98% active; AID 1347056, 2019;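 active = compounds whose plate-normalised and pattern-corrected inhibition of the luciferase reporter signal at the single screening dose is 50% or more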
MITF TRPM1 inh = inhibitors of MITF-dependent TRPM1 promoter reporter, primary screen, cell-based, SK-MEL-5, single point, luciferase. AID 488899, 2010. SK-MEL-5 TRPM1 promoter luciferase, 24 h. inhibition, % at 12.5 µM. 330,000 tested, 0.83% active;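 active = mean inhibition across replicates of 60% or more, whatever share of single replicates reaches that level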
Of the large screens only hits and unclear results are named; the others gave an inactive call; ! = not active in a repeat. Hits are enriched below; roughly 4.1% of the tested compounds scored in any of these assays.

Cc1ccc(C(=O)c2ccccc2C(=O)OCC(=O)NCCc2ccc(Cl)cc2Cl)cc1	none
CSc1cccc2sc(NC(=O)C3=COCCO3)nc12	none
N/C(=N\NC(=O)Nc1ccccc1)c1ccccn1	none (no result: EBV LMP1 NFkB, MITF TRPM1 inh)
O=C1c2ccccc2C(Nc2ccc3c(c2)OCCO3)N1Cc1ccc2c(c1)OCO2 (configuration not stated)	TWEAK Fn14 block 74, TROY signal inh 63 (no result: MITF TRPM1 inh)
CN1CCN(CCCN2c3ccccc3Sc3ccc(Cl)cc32)CC1	Peg3 prom inh 62.8
Cc1c(C(=S)NC(=O)C2CC2)c(=O)n(-c2ccccc2)n1C	none
Cc1cc(C(=O)Nc2ccc(Cl)cc2)c(C)n1-c1ccccc1	TWEAK Fn14 block 103, Peg3 prom inh 87, TROY signal inh 89 (no result: EBV LMP1 NFkB, Shn3 3UTR inh, MITF TRPM1 inh)
CCC(C)c1ccc(S(=O)(=O)N2CCN(C(C)C(=O)NC3CCCC3)CC2)cc1 (configuration not stated)	TWEAK Fn14 block 87 (no result: MITF TRPM1 inh)
CC[C@@H](NS(=O)(=O)c1ccc(C)cc1)C(=O)Oc1ccc2c3c(c(=O)oc2c1)CCC3	none
O=C(Nc1ccc(Cl)c(S(=O)(=O)N2CCOCC2)c1)c1cc2ccccc2oc1=O	Peg3 prom inh 94.8
Cc1cccc(N(CC(=O)NCc2ccco2)C(=O)CCC(=O)Nc2nccs2)c1C	none
O=C(Nc1nc2ccc(F)cc2s1)C1=COCCO1	EBV LMP1 NFkB 51, TWEAK Fn14 block 85
CC(=O)c1ccc(Nc2nc(N3CCOCC3)nc(N3CCOCC3)n2)cc1	TWEAK Fn14 block 83.5
Cc1ccc(/C=N/NC(=O)CCn2nc(C)cc2C)c(C)c1	none
CC1C(=O)N(Cc2cn(Cc3ccco3)nn2)CCS(=O)(=O)N1Cc1ccc(-c2ccc(F)cc2)cc1 (configuration not stated)	none (no result: MITF TRPM1 inh)
Cc1ccc(-c2ccc(/C=N\NC(=O)c3cc4c(ccc5ccccc54)o3)o2)cc1[N+](=O)[O-]	Peg3 prom inh 90.8
CCOC(=O)C1CCCN(C(=O)c2ccc3nc(-c4cccc(OC)c4)oc3c2)C1 (configuration not stated)	TROY signal inh 68.2
COc1ccc(-n2ncc3c(N4CCN(Cc5ccccc5)CC4)ncnc32)cc1	TWEAK Fn14 block 81, Peg3 prom inh 103, TROY signal inh 61
Cc1ccc(Cn2ncc3c(N4CCN(c5ccc(C)cc5)CC4)ncnc32)cc1	TWEAK Fn14 block 61
CSc1nc(C)cc(C)c1C#N	EBV LMP1 NFkB 94
Cc1cc(C)c(OCC(=O)Nc2ccc(NC(=O)c3ccco3)cc2)c([N+](=O)[O-])c1	none
Oc1ccccc1C=NNC(=S)Nc1ccc(F)cc1	Shn3 3UTR inh 90
CCc1nc(Nc2ccc3c(c2)OCO3)c2oc3ccccc3c2n1	TWEAK Fn14 block 50.5
Nc1ccc(Cc2ccc(N)c(O)c2)cc1O	none
CC(C)N1CCc2c(sc(NC(=O)c3ccc([N+](=O)[O-])o3)c2C(N)=O)C1	Peg3 prom inh 104, MITF TRPM1 inh 94
Oc1[nH]c2ccccc2c1N=NC(=S)N1CCOCC1	TWEAK Fn14 block 103.8, Peg3 prom inh 53.5, MITF TRPM1 inh 92.5 (no result: Shn3 3UTR inh)
COc1ccc(-n2c(=S)[nH]c3cc(C(=O)NCc4ccco4)ccc3c2=O)cc1OC	none
c1cnc2ccc(C(c3nnnn3C3CCCC3)N3CCN(c4nc5ccccc5s4)CC3)cc2c1 (configuration not stated)	none
O=C(Nc1cc(S(=O)(=O)N2CCOCC2)ccc1N1CCCCC1)c1cc(-c2ccccn2)nc2ccccc12	none
CCCCC#Cc1ccc2c(c1)COc1c3ccccc3nn1-2	none
COc1cc(NC(=O)c2ccc([N+](=O)[O-])o2)ccc1NC(=O)c1cccs1	Peg3 prom inh 59, MITF TRPM1 inh 87
O=C(COc1ccc2c(c1)OCO2)Nc1nccs1	TWEAK Fn14 block 66
Cc1cc(C[n+]2cc(Br)ccc2N)c2ncccc2c1	Shn3 3UTR inh 92
O=C(OCc1nnc(-c2ccc(Cl)cc2)o1)C12CC3CC(CC(O)(C3)C1)C2	TROY signal inh 67
COc1cc2c(cc1OC)C(c1ccc(-c3ccc(Cl)cc3Cl)o1)=NCC2	TWEAK Fn14 block 50
CCOC(=O)c1cc(-c2ccccc2)sc1NC(=O)C(C)OC(=O)c1cccnc1OCC (configuration not stated)	none
CC(Nc1cccc2ccccc12)C(=O)N/N=C/c1ccc([N+](=O)[O-])cc1 (configuration not stated)	TWEAK Fn14 block 100
CCc1cc(C(=O)Nc2ncccc2O)sc1C	EBV LMP1 NFkB 47
Cc1ccc(-n2nc(C)c3cc(C(=O)O)sc32)cc1	TWEAK Fn14 block 86 (no result: TROY signal inh)
Nc1nnnn1/N=C/c1cc(Br)ccc1O	none (no result: EBV LMP1 NFkB, MITF TRPM1 inh)
O=S(=O)(Cc1cc(Cl)nc(-c2ccccc2)n1)c1ccccc1	none
O=C(Oc1ccc2ccccc2c1Br)N1CCCCCC1	TWEAK Fn14 block 65, TROY signal inh 66
O=C(CN1c2ccccc2Sc2ccccc21)NNC(=S)Nc1ccc(Cl)cc1	none
COc1ccc(OC)c(Nc2nc(NCCO)c3ccccc3n2)c1	none
Cn1c(SC2=CS(=O)(=O)c3ccccc32)nc2ccccc21	TWEAK Fn14 block 87.7, Peg3 prom inh 98.8, TROY signal inh 55.9, MITF TRPM1 inh 65.1
Cc1ccccc1-c1nc(CN2CCC(C(=O)NC3CCCCC3)CC2)c(C)o1	none
CCN1CCN(C2=C(NS(=O)(=O)c3ccccc3)C(=O)c3ccccc3C2=O)CC1	MITF TRPM1 inh 67 (no result: EBV LMP1 NFkB)
COc1ccc(C(=O)Nc2nnc(-c3ccccc3)s2)cc1	none
COc1cccc(/C=N/NC(=O)c2nnn(-c3nonc3N)c2C(C)C)c1	none
COc1ccc(/C=C/C(=O)Nc2ccccc2C(=O)N2CCCC2)cc1	none
COC(=O)N1C(=O)[C@@](c2ccccc2)(C2CCCC2)N1C(=O)OC	TWEAK Fn14 block 71, Peg3 prom inh 50
Cc1ccc(C(=O)NCC(=O)OCc2c(F)cccc2Cl)s1	none
COc1cc(-c2cc3nc(NCc4cccc(Cl)c4)ccn3n2)cc(OC)c1OC	TWEAK Fn14 block 65 (no result: EBV LMP1 NFkB, MITF TRPM1 inh)
O=C(NC12CC3CC(CC(C3)C1)C2)c1ccc([N+](=O)[O-])o1	Peg3 prom inh 83.5, MITF TRPM1 inh 62.7
CN(CCc1ccccc1)C(=O)c1ccc(NC(=O)Cc2ccc(NC(=O)C3CCCN(C(=O)C4CCC4)C3)cc2)cc1 (configuration not stated)	none
Cc1sc(N)nc1-c1ccc(Oc2ccccc2)cc1	none

Source: PubChem BioAssay
